The values below come from PubChem BioAssay.

Potency and affinity values are given separately. The source made the active and inactive calls. A call without a number means that no potency is given here. The limit is not given here; nearly all actives have IC50 up to about 0.98 µM.

In this experiment the target is Calcium-dependent protein kinase 1 (Plasmodium falciparum (isolate 3D7)) (UniProt P62344). The experiment can be described thus: PfCDPK1 kinase inhibitors, biochemical, TCAMS library (AID 1159585).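 Also: inhibitors leave more ATP so luminescence rises with inhibition.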 The following applies: recombinant PfCDPK1, Kinase-Glo ATP depletion luminescence.
Sequence of Calcium-dependent protein kinase 1 (Plasmodium falciparum (isolate 3D7)) (P62344 whole entry, looked up): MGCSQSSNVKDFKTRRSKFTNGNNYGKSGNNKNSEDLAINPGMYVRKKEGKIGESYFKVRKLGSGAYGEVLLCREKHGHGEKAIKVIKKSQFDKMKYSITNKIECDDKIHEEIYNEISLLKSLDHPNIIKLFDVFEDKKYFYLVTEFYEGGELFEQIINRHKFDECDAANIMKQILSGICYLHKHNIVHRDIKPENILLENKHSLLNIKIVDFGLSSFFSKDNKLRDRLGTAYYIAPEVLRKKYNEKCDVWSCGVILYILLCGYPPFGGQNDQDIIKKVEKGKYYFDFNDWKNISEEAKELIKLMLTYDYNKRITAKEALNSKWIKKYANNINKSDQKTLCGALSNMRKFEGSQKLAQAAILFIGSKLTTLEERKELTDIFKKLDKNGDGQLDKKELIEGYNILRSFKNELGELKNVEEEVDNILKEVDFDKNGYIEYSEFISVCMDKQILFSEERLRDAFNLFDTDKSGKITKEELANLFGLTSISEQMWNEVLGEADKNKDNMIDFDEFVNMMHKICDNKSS
For `COc1cc2c(cc1C(F)(F)F)N(C(=O)Nc1ccc(Br)cn1)CC2`, the result was inactive.

Regarding `Brc1ccsc1-c1nc(NC2CCN(Cc3ccccc3)CC2)no1`, the outcome was inactive.

Consider `Clc1ccc(C=NNc2ccnc3cc(Cl)ccc23)cc1`, for which the outcome was inactive.

Turning to `Cc1cccc(Cn2ccc3c(N)nc(N)nc32)c1`, the result was inactive.

In the case of `Cc1nc(Nc2ccc(F)cc2)nc(N2CCc3ccccc3[C@@H]2C)c1C`, the result was inactive.

For the molecule `Fc1ccccc1C=NNc1ccnc2cc(Cl)ccc12`, the result was inactive.

As to `c1ccc2c3c([nH]c2c1)C(c1ccc2c(c1)CCO2)N(c1ncnc(N2CCN(CCCN4CCOCC4)CC2)n1)CC3` (stereo not drawn), the result was inactive.

Consider `COc1c(C2CCN(CCCCNC(=O)C=Cc3ccccc3C(F)(F)F)CC2)ccc2c1CCCC2`, for which the outcome was inactive.

Turning to `CCS(=O)(=O)c1ccc(OC)c(Nc2nccc(-c3c(-c4cccc(NC(=O)c5c(F)cccc5F)c4)nn4ncccc34)n2)c1`, the result was inactive.

Consider `Clc1cccc(C=NNc2ccnc3cc(Cl)ccc23)c1`, for which the outcome was inactive.

Turning to `C[C@@H]1CN(c2ccc3[nH]cc(Sc4ccc(-c5cccs5)cc4)c3c2)C[C@H](C)N1`, the outcome was inactive.

`O=[N+]([O-])c1ccc(-n2nc(-c3cccnc3)n(Cc3ccco3)c2=S)c(Cl)c1`: the result was inactive.

Turning to `COc1cc(Nc2nccc(-c3c(-c4cccc(NC(=O)c5c(F)cccc5F)c4)nn4ncccc34)n2)cc(OC)c1OC`, the result was inactive.

Regarding `Cn1cccc1C(=O)Nc1cccc(-c2nn3ccccc3c2-c2ccnc(Nc3ccc4c(c3)OCCO4)n2)c1`, the result was inactive.

In the case of `CC(C)CN1C(=O)C(c2ccc(F)c(F)c2)=C(O)C1c1ccccc1` (stereo not drawn), the outcome was inactive.

For `Cc1ccc(Cn2ccc3c4c(N)nc(N)nc4ccc32)cc1`, the outcome was inactive.

For the molecule `O=C(Nc1ccccc1)Nc1cccc(-c2nn3c(OCCN4CCCC4)cccc3c2-c2ccncc2)c1`, the outcome was inactive.

As for `Cc1ccc(-n2c(C)cc(C(=O)CN3C(=O)NC(Cc4ccccc4)C3=O)c2C)cc1` (stereo not drawn), the outcome was inactive.

With `Cc1csc2nc(C(C)c3ccc(NC(=O)c4cccs4)cc3)oc(=O)c12` (stereo not drawn), the result was inactive.

For `Cc1nc2ccccc2n1C1C[C@H]2CC[C@@H](C1)N2CCC1(c2ccccc2)CCN(C(=O)Nc2ccc(C(F)(F)F)cc2)CC1` (stereo partly drawn), the outcome was inactive.

Regarding `COc1cc(Cc2cnc(N)nc2N)ccc1OCc1csc(-c2ccc(Cl)cc2)n1`, the result was inactive.

On to `CCn1c(-c2nonc2N)nc2c(-c3cc4ccccc4s3)ncc(C(=O)N3CCC(N)C3)c21` (stereo not drawn), for which the outcome was inactive.

For the molecule `Cc1ccccc1Cn1ccc2c3c(N)nc(N)nc3ccc21`, the outcome was inactive.
